Assay results published in the supplement of paper PMC10849652.
About 8,800 targets were measured; listed, in parts, are those with a hit and a random draw of the rest. About 0.5% of all pairs of compound and target were hits. A number with no mark means an inactive call.

Assays:
Test in all cases: log2 fold change, soluble protein after heating vs DMSO (PISA); higher = thermal stabilisation; K562 lysate, 10 uM; active = over 0.2 and 3.5 SD of the protein, either way, in both replicates (recomputed)
[1] = compound: C=CC(=O)N1CCC[C@@H](n2nc(-c3ccc(Oc4ccccc4)cc3)c3c(N)ncnc32)C1 [ibrutinib]
Procedure, shortened: (§1)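 K562 pellets were dounce-homogenised in PBS pH 7.4 with 1 mM MgCl2, and the crude extract at 1 mg/mL protein was treated with 10 μM compound for 30 min. Aliquots were heated for 3 min across 48°C-58°C, pooled, and brought to 0.5% NP-40 at 4°C; soluble protein was the supernatant after 21,000xg for 90 min. Soluble protein was quantified by TMTpro 16plex LC-MS/MS with channel sums equalised, and reported as log2 fold change in thermal stability against DMSO controls, with values from duplicates.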

[2] = compound: CC(=O)c1cnc2ccc(-c3cc(Cl)c(O)c(Cl)c3)nc2c1N[C@H]1CC[C@H](CN(C)C)CC1
Procedure, shortened: as §1

[3] = compound: CC(C)(C)Cn1c(N)nc2ccc(-c3[nH]c(C(C)(C)C)nc3-c3ccc(F)cc3)nc21 [ralimetinib]
Procedure, shortened: as §1

[4] = compound: CC(C)(O)CC(=O)NCCn1ccc2ncnc(Nc3ccc(Oc4cccc(C(F)(F)F)c4)c(Cl)c3)c21
Procedure, shortened: as §1

[5] = compound: CC(C)C1=C2N=C(C=C(N2N=C1)NCC3=CC=CC=C3)NCCCCCCN
Procedure, shortened: as §1

[6] = compound: CC1=C(C(CC(=O)N1)C2=CC=C(C=C2)C(F)(F)F)C(=O)NC3=C(C=C4C(=C3)C=NN4)F
Procedure, shortened: as §1

[7] = compound: CC1=C(C2=C(C=C1)C(=O)C3=CC=CC=C3N2CCCN)C
Procedure, shortened: as §1

[8] = compound: CC1=C(C=C(C=C1)NC(=O)C2=CC(=CC=C2)C(C)(C)C#N)NC3=CC4=C(C=C3)N=CN(C4=O)C
Procedure, shortened: as §1

[9] = compound: CC1=C(C=C(C=C1)NC(=O)C2=CC(=CC=C2)N(C)C)NC(=O)C3=CC=C(C=C3)O
Procedure, shortened: as §1

[10] = compound: CC1=CC=C(C=C1)SC2=C3C=C(SC3=CN=C2)C(=O)N
Procedure, shortened: as §1

[11] = compound: CCCS(=O)(=O)Nc1ccc(F)c(C(=O)c2c[nH]c3ncc(-c4ccc(Cl)cc4)cc23)c1F [vemurafenib]
Procedure, shortened: as §1

[12] = compound: CCCS(=O)(=O)Nc1ccc(F)c(C(=O)c2c[nH]c3ncc(Cl)cc23)c1F
Procedure, shortened: as §1

[13] = compound: CCN(CCCOc1ccc2c(Nc3cc(CC(=O)Nc4cccc(F)c4)[nH]n3)ncnc2c1)CCOP(=O)(O)O [barasertib]
Procedure, shortened: as §1

[14] = compound: CC[C@@H]1C(=O)N(C)c2cnc(Nc3ccc(C(=O)NC4CCN(C)CC4)cc3OC)nc2N1C1CCCC1
Procedure, shortened: as §1

[15] = compound: CC[C@@H]1C(=O)N(C)c2cnc(Nc3ccc(C(=O)N[C@H]4CC[C@H](N5CCN(CC6CC6)CC5)CC4)cc3OC)nc2N1C(C)C [volasertib]
Procedure, shortened: as §1

[16] = compound: CCn1c(C(=O)N(C2CC2)C2CC2)cc2c3c(ncn3C)c(Nc3cc(C)n(C)n3)nc21
Procedure, shortened: as §1

[17] = compound: CCn1cc(-c2ccnc3[nH]c(-c4cccc(CN(C)C)c4)cc23)c(-c2ccc(NC(=O)N(C)C)cc2)n1
Procedure, shortened: as §1

[18] = compound: CN1CCC(CNc2ccc3ncc(-c4cccc(OC(F)(F)F)c4)n3n2)CC1
Procedure, shortened: as §1

[19] = compound: CN1CCN(CCOc2cc(OC3CCOCC3)c3c(Nc4c(Cl)ccc5c4OCO5)ncnc3c2)CC1 [saracatinib]
Procedure, shortened: as §1

[20] = compound: CN1CCN(c2nc(C3=C(c4c[nH]c5ccccc45)C(=O)NC3=O)c3ccccc3n2)CC1 [sotrastaurin]
Procedure, shortened: as §1

Chain of UniProt P21359 (P21359 whole entry, looked up): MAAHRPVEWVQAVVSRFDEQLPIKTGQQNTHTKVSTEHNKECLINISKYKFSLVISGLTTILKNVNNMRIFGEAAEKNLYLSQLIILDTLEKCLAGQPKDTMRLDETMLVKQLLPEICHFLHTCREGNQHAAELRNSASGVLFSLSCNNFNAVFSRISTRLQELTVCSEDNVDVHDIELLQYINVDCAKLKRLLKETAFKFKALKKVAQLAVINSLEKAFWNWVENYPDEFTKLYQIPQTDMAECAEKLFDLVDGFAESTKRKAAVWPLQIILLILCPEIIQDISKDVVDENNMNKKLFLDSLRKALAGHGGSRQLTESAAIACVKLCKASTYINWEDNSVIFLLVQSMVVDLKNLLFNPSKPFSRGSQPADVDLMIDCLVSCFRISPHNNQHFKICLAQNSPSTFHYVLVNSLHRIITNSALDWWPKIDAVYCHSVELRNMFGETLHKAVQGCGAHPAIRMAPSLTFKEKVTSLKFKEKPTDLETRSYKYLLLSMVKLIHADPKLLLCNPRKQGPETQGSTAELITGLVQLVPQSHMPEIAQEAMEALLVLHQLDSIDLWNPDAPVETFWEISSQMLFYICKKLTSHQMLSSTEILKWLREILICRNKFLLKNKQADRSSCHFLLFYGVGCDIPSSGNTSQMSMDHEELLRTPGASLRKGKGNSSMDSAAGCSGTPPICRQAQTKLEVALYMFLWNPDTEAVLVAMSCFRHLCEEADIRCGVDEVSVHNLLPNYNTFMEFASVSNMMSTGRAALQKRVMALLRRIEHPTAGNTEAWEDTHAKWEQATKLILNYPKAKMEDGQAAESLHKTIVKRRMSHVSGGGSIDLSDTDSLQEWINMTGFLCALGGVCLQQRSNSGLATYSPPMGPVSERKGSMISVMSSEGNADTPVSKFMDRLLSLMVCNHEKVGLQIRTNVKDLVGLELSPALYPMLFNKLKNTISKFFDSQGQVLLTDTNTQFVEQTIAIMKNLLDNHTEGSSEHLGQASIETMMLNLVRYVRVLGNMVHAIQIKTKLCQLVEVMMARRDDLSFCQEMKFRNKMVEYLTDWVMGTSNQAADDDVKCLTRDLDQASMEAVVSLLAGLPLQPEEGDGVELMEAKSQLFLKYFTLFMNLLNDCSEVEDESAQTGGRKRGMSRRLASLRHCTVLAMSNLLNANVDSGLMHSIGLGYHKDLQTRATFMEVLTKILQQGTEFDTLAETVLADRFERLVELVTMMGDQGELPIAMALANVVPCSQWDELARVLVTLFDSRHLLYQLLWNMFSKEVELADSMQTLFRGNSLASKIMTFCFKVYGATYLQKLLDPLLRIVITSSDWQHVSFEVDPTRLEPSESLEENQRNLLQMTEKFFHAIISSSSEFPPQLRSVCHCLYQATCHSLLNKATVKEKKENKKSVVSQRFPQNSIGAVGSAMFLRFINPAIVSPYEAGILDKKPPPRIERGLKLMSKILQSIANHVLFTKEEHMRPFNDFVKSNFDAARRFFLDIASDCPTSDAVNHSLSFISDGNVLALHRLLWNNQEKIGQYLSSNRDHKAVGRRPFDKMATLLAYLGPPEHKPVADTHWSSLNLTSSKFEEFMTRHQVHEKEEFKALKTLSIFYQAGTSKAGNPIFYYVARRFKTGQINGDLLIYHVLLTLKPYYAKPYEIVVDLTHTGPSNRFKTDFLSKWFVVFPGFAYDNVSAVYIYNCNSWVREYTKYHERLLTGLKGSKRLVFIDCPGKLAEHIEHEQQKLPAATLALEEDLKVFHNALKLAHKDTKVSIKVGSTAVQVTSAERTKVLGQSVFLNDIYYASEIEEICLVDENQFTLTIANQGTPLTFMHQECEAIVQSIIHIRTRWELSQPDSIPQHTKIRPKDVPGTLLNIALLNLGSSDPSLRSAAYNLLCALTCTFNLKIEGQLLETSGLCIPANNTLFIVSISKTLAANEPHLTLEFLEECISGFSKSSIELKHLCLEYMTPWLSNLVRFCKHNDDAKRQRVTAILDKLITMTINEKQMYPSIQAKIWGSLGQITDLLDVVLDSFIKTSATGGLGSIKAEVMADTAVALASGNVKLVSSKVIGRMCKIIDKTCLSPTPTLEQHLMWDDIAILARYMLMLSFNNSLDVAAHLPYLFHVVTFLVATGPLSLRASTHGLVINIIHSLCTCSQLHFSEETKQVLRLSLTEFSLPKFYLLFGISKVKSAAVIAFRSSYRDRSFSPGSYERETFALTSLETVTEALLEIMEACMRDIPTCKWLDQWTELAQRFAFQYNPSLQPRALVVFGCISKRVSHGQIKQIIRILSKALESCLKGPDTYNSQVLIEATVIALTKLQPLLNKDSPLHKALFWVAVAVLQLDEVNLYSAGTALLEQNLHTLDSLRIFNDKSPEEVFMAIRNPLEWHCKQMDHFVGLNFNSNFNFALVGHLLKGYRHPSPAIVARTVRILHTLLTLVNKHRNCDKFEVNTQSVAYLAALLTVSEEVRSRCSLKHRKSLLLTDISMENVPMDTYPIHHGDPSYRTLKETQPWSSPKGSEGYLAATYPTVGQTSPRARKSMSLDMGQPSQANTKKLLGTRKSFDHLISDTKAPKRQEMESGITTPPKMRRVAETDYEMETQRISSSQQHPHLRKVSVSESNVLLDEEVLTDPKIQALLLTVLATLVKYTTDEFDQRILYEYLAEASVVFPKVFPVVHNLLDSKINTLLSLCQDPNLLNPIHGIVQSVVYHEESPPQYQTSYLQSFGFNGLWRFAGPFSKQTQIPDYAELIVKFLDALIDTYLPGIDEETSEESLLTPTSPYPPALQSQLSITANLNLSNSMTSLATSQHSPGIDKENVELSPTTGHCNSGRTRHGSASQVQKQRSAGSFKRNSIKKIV
Chain of UniProt Q9NZJ9 (Q9NZJ9 whole entry, looked up): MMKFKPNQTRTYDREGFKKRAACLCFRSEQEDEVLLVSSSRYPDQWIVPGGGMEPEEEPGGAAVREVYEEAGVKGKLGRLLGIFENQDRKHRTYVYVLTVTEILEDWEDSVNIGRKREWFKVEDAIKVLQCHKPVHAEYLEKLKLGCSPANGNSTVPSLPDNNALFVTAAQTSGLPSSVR
Chain of UniProt Q9BTX1 (Q9BTX1 whole entry, looked up): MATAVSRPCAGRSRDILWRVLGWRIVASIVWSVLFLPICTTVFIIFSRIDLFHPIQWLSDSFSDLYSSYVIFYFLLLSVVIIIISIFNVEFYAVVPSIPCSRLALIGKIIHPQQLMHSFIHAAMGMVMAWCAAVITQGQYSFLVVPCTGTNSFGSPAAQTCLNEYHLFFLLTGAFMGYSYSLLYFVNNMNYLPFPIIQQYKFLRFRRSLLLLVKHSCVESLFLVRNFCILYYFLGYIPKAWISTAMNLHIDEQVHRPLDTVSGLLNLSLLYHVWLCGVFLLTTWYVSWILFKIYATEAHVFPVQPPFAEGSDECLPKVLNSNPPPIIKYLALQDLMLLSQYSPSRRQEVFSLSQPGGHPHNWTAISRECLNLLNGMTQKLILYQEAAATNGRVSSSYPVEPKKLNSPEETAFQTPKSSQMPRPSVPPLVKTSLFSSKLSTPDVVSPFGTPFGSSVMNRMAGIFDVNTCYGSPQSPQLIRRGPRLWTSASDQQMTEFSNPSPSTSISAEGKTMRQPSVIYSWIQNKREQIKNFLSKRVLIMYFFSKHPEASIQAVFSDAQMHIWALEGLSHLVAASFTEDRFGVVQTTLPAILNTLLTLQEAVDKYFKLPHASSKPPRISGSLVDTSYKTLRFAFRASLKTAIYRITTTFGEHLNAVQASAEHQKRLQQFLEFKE
Chain of UniProt O60313 (O60313 whole entry, looked up): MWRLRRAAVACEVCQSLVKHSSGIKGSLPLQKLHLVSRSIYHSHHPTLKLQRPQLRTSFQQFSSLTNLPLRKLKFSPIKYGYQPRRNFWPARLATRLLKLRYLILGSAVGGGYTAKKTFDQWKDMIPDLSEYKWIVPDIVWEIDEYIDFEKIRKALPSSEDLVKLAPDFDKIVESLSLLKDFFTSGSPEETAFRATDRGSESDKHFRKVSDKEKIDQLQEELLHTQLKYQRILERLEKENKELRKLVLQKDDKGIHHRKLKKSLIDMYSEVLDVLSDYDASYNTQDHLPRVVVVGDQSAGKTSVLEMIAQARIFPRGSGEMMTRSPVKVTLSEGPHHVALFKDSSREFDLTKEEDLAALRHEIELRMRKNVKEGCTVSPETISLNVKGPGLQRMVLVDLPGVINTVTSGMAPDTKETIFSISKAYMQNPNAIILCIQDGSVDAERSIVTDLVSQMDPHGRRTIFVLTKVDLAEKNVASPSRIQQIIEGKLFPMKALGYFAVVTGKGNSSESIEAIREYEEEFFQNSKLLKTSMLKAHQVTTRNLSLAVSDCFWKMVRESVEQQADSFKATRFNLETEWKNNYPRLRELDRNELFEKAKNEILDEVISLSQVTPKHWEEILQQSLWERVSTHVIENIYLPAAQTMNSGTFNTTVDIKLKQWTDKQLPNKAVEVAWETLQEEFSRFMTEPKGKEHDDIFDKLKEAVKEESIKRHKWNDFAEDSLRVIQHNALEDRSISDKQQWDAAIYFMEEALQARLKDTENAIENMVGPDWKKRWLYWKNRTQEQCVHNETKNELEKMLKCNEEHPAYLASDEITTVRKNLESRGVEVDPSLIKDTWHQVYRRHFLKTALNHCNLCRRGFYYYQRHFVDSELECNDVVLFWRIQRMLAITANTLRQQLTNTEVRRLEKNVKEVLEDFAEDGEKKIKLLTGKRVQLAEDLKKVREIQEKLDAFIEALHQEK
Chain of UniProt Q147X3 (Q147X3 whole entry, looked up): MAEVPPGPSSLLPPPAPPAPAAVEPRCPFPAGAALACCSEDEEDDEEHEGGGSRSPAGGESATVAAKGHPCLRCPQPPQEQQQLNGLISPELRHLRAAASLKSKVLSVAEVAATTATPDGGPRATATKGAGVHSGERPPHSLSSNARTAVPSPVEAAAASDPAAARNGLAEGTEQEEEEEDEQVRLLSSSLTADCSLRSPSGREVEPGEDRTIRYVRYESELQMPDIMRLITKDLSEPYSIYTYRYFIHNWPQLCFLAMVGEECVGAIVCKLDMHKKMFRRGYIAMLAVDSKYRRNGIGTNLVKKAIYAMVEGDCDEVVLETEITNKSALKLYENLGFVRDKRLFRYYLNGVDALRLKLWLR

| Target | log2 fold change [1] | log2 fold change [2] | log2 fold change [3] | log2 fold change [4] | log2 fold change [5] | log2 fold change [6] | log2 fold change [7] | log2 fold change [8] | log2 fold change [9] | log2 fold change [10] | log2 fold change [11] | log2 fold change [12] | log2 fold change [13] | log2 fold change [14] | log2 fold change [15] | log2 fold change [16] | log2 fold change [17] | log2 fold change [18] | log2 fold change [19] | log2 fold change [20] |
| --- | --- | --- | --- | --- | --- | --- | --- | --- | --- | --- | --- | --- | --- | --- | --- | --- | --- | --- | --- | --- |
| OAT (UniProt P04181) | -0.007 | 0.013 | 0.009 | 0.002 | 0 | -0.045 | -0.018 | -0.006 | 0.034 | -0.009 | 0.066 | 0.003 | -0.012 | -0.019 | -0.014 | -0.006 | -0.119 | 0.014 | -0.004 | -0.024 |
| NONO (UniProt Q15233) | -0.013 | 0.006 | 0.008 | -0.002 | 0.006 | -0.006 | -0.006 | -0.016 | 0.015 | 0.014 | -0.005 | 0.018 | -0.006 | -0.032 | -0.049 | 0 | 0.076 | -0.043 | 0.004 | -0.015 |
| OPA1 isoform 2 (UniProt O60313) | -0.001 | 0.006 | -0.004 | -0.036 | -0.035 | 0.031 | 0.026 | 0.024 | 0.046 | 0.02 | 0.022 | 0.029 | 0.024 | -0.057 | -0.033 | 0.037 | -0.016 | -0.192 | 0.007 | 0.014 |
| NTPCR (UniProt Q9BSD7) | -0.004 | 0.002 | 0.014 | 0 | 0.022 | 0.018 | 0.014 | -0.002 | 0.066 | -0.001 | 0.055 | -0.001 | 0.016 | 0.005 | -0.066 | 0.032 | -0.038 | -0.021 | -0.009 | 0.011 |
| NDC1 (UniProt Q9BTX1) | 0.009 | -0.02 | 0.007 | -0.012 | -0.013 | -0.009 | -0.031 | 0.032 | 0.007 | 0.072 | 0.053 | -0.051 | 0.075 | 0.081 | 0.016 | -0.02 | -0.3 | 0.155 | 0.032 | 0.011 |
| NEK9 (UniProt Q8TD19) | 0.005 | 0.027 | 0.055 | 0 | 0.01 | 0.006 | -0.01 | 0.012 | 0.009 | 0.016 | -0.001 | 0.054 | -0.008 | 0.004 | -0.01 | 0.004 | -0.046 | 0.048 | 0.035 | -0.016 |
| NAA30 (UniProt Q147X3) | 0.013 | -0.017 | 0.057 | -0.037 | -0.018 | 0.084 | -0.024 | -0.045 | 0.004 | 0.046 | 0.001 | 0.009 | 0.037 | 0.043 | 0.012 | -0.058 | -0.022 | 0.043 | -0.003 | 0.045 |
| NEBL isoform 2 (UniProt O76041) | -0.04 | 0.015 | -0.038 | 0.027 | 0.027 | -0.012 | -0.028 | 0 | 0.011 | -0.013 | 0.014 | 0.009 | -0.078 | 0.02 | 0.051 | -0.041 | -0.108 | 0.084 | 0.023 | -0.039 |
| NOSIP (UniProt Q9Y314) | 0.028 | 0.037 | 0 | 0.009 | -0.014 | -0.009 | 0 | 0.047 | 0.027 | -0.009 | -0.008 | 0.034 | 0.012 | 0.017 | -0.035 | -0.005 | -0.013 | 0.016 | 0.008 | -0.014 |
| NUSAP1 (UniProt Q9BXS6) | -0.003 | -0.022 | 0.023 | -0.014 | -0.006 | -0.02 | -0.017 | -0.004 | 0.016 | -0.023 | 0.001 | 0.009 | -0.002 | 0.073 | 0.004 | -0.009 | -0.399 (active) | 0.189 | 0.019 | -0.001 |
| MSH2 (UniProt P43246) | -0.009 | -0.01 | 0.019 | 0.02 | 0.019 | -0.012 | -0.014 | 0 | 0.037 | 0.019 | -0.014 | 0.001 | 0.007 | -0.033 | -0.068 | 0.038 | 0.003 | -0.055 | 0 | 0.032 |
| NUDT4 (UniProt Q9NZJ9) | 0.091 | 0.022 | 0.074 | 0.067 | -0.012 | 0.017 | 0.003 | -0.105 | -0.014 | 0.058 | -0.24 | 0.04 | -0.032 | -0.078 | -0.054 | 0.082 | 0.23 | 0.005 | -0.03 | 0.005 |
| NCAPG (UniProt Q9BPX3) | 0.006 | 0.015 | 0.027 | -0.015 | -0.026 | -0.009 | -0.02 | 0.014 | 0.018 | 0.024 | -0.013 | 0.021 | 0.018 | -0.057 | -0.023 | 0.015 | -0.05 | -0.024 | 0.001 | -0.011 |
| NUP93 (UniProt Q8N1F7) | -0.013 | 0.007 | 0.036 | -0.015 | 0 | 0.027 | 0.019 | -0.029 | 0.036 | 0 | -0.001 | 0.014 | 0.036 | -0.069 | -0.094 | 0.044 | -0.048 | -0.079 | 0.013 | 0.028 |
| NIFK (UniProt Q9BYG3) | 0.02 | -0.039 | 0.022 | 0.002 | -0.001 | 0.016 | -0.035 | -0.005 | 0.016 | 0.032 | 0.015 | 0.036 | 0.033 | 0.006 | -0.027 | 0.009 | 0.093 | -0.045 | 0.005 | -0.018 |
| NF1 (UniProt P21359) | 0.018 | 0.02 | 0.07 | -0.03 | -0.009 | 0.004 | -0.02 | 0.041 | 0.007 | -0.032 | 0.019 | 0.024 | 0.029 | -0.044 | -0.048 | 0.031 | -0.035 | -0.041 | 0.001 | -0.029 |
